# Assay outcomes: PubChem BioAssay, National Center for Advancing Translational Sciences (NCATS)
# HT1080-NT tox = kills 2HG-producing HT-1080-NT fibrosarcoma cells | HT-1080-NT fibrosarcoma viability, CellTiter-Glo ATP luminescence, 48 h | Potency, µM (series often up to 46.1 µM), hits mostly cytotoxic | 360,000 compounds, 1.6% hits | AID 686970;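 note: NT is the 2HG producing partner of a matched IDH1 knockdown line; nearly all actives have a fitted effect of over 55% in size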
#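 HT-1080-NT fibrosarcoma cells (2HG-overproducing), 750 cells/well in RPMI with 5% FBS, dosed after 2 h and incubated 48 h at 37C. CellTiter-Glo luminescence normalized to DMSO and no-cell wells; concentration-response curves fitted and classed.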
# HT1080 IDH1KD tx = kills HT-1080 cells with IDH1 knockdown; Potency, µM (doses to about 46.1 µM), actives largely listed as cytotoxic; AID 686971; 360,000 compounds, 2% hits; HT-1080 IDH1 knockdown viability, ATP luminescence, 48 h
#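 In this qHTS, HT-1080 cells depleted of IDH1 are exposed for 48 h at 37 °C to compound titrations. Toxicity is scored from CellTiter-Glo luminescence, with DMSO as full viability and medium alone as none.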
# ALOX12 inh = inhibitors of human 12S-lipoxygenase ALOX12; Potency, µM (doses to about 108 µM), actives largely listed as inhibitors; purified 12hLO, xylenol orange hydroperoxide absorbance; 580,000 compounds, 1.1% hits; P18054
# Target sequence (P18054 whole entry, looked up): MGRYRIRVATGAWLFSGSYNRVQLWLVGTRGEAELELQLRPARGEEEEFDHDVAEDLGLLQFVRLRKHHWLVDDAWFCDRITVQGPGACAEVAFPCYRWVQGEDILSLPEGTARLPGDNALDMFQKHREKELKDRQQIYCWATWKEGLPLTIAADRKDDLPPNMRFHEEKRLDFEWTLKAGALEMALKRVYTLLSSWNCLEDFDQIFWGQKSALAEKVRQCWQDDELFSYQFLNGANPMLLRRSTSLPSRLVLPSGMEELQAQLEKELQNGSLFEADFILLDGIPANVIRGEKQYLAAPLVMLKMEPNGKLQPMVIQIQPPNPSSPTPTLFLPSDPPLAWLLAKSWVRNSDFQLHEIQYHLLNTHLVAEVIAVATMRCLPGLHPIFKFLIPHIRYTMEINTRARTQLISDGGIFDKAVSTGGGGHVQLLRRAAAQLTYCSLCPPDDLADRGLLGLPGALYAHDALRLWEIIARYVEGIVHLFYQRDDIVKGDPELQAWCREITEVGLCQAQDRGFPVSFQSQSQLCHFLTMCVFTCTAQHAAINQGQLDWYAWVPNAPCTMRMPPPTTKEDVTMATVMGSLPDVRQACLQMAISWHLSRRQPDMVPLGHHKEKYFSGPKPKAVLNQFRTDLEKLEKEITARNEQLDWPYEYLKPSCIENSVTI
#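 Purified human 12hLO (150 nM final) in 25 mM Hepes, 0.01% Triton X-100, pH 7.0 was preincubated 15 min at room temperature with compound. Then 40 uM arachidonic acid was added, 30 min. Hydroperoxide was read by Fe-XO absorbance ratio 573/405 nm.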
# IL1B secr inh = inflammasome signaling inhibition, IL-1 beta readout. THP-1 LPS/ATP IL-1B secretion, AlphaLISA, 16 h; active compounds read low. activity change, % at 57.5 µM. 360,000 compounds, 4.7% hits; in the data active = activity change below about -50%; inconclusive = mostly about -30% to -49%
#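 Secreted IL-1B measured by AlphaLISA bead assay after 16 h compound exposure of THP-1 cells; compounds (final up to 57.5 uM) added 1 h before LPS (250 ng/mL) and ATP (1.25 mM) stimulation; lower signal means less secretion.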
# DT40 TDP1 CPT = growth inhibition of DT40 Tdp1-/-;hTDP1 cells with camptothecin (screen for TDP1 inhibitors); 420,000 compounds, 12% hits; chicken DT40 Tdp1-/-;hTDP1 cells + 20 nM CPT, ATP luminescence, 48 h; Potency, µM (series often up to 46.2 µM), usual class: inhibitors; note: nearly all actives have a fitted effect of over 55% in size
#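 Chicken DT40 Tdp1-/- cells stably complemented with human TDP1 were seeded at 400 cells/well in medium containing 20 nM camptothecin, exposed to pin-transferred compounds, and grown at 37 °C for at least 48 hr. Viability was read as ATP luminescence.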
# TDP1 cell noCPT = qHTS for Inhibitors of human tyrosyl-DNA phosphodiesterase 1 (TDP1): qHTS in cells in absence of CPT; DT40 Tdp1-/- hTDP1 cells, no CPT, ATP luminescence, 48 h; Potency, µM (highest dose often 46.2 µM), most hits filed as inhibitors; 420,000 compounds, 15% hits; AID 686978, 2013; note: nearly all actives have a fitted effect of over 55% in size
#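 Readout: luminescence from CellTiter-Glo after 30 min in the dark at RT. Cells: DT40 Tdp1-/- with stable hTDP1, 400/well. Exposure: compounds alone, ≥48 hr, 37 °C.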
# A number is an active result; 0 = inactive; ? = inconclusive; - = no result shown; [ ] = another dose, or the depositor's remark. The sample as a whole holds a higher share of hits than the screen did. Unless noted, calls come from the whole dose curve; as a rule, active = well fitted curve in the direction sought with a large enough effect; inconclusive = small, poorly fitted or top-dose-only effect, or another doubt; inactive = no such curve, though single readings can be large; an effect the other way counts as inactive or inconclusive.
SMILES,HT1080-NT tox,HT1080 IDH1KD tx,ALOX12 inh,IL1B secr inh,DT40 TDP1 CPT,TDP1 cell noCPT
COc1ccc(N2CC(C(=O)NCC(F)F)NC2=O)cc1 (stereo not drawn),-,-,0,-,-,-
Cc1ccc(C2=CC(=O)CC(C)(C)C2=O)cc1,-,-,0,-,-,-
COc1cc(OC)cc(C(=O)NCC(=O)Nc2ccc(-c3ccccc3)cc2)c1,2.9µM,5.8µM,0,0,16µM,18µM
Clc1ccc(-n2ncc3c(NCC4CCCO4)ncnc32)cc1 (stereo not drawn),?,?,0,0,16µM,16µM
COc1cc(OC)c(NC(=O)N2c3ccccc3CC2c2nc(C3CC3)no2)cc1Cl (stereo not drawn),-,-,0,-,-,-
COc1cc(-c2cnc3c(NC=O)cc(-c4ccc(C)cc4)cn23)cc(OC)c1OC,?,?,?,0,0.164µM,0.103µM
CC1(Cc2ccccc2C#N)C(=O)Nc2ccc(-c3ccccc3)cc21 (stereo not drawn),0,?,0,0,?,?
O=C(c1cccc(Br)c1)N1CCN(c2ccccn2)CC1,0,0,?,0,0,0
Cc1ccc(C2=NN(C(=O)CN3C(=O)c4ccccc4S3(=O)=O)C(c3ccco3)C2)cc1 (stereo not drawn),0,0,0,0,13µM,?
CN(C)CCCN(C(=O)c1ccc(S(=O)(=O)N2CCCC2)cc1)c1nc2ccc(Br)cc2s1,21µM,23µM,0,-52,23µM,21µM
CC(C)COc1ccc(C(=O)Nc2ccc(NC(=O)c3ccco3)c(Cl)c2)cc1,?,15µM,0,0,?,0
C/C(Cl)=C\COc1cc(C)nc2c(Br)cccc12,0,0,0,0,0,29.1µM
O=C(c1ccco1)N1CCN(c2nc(C(F)(F)F)nc3c2nnn3Cc2ccccc2)CC1,?,?,0,?,18µM,?
COc1ccc(C2Cn3nnc(C(=O)NC4CCCCCC4)c3CO2)cc1 (stereo not drawn),-,-,0,-,-,-
CC(Cn1ccc2ccccc21)NC1CCN(c2ccc(C(=O)N(C)C)cc2)CC1 (stereo not drawn),-,-,0,-,-,-
CCOC(=O)c1ccccc1NC(=O)C1CCN(c2ncnc3sc(C)c(C)c23)CC1,0,0,-,0,23.1µM,?
COc1ccccc1CNC(=O)CCC1N=C2c3ccccc3N=C(SCc3ccc(C)cc3)N2C1=O (stereo not drawn),-,-,0,-,?,?
N/C(COc1cccc2ccccc12)=N\O,-,-,0,-,-,-
Cc1ccc(C(=O)N2CCc3cc(CNC(=O)CCc4ccccc4)ccc32)cc1,-,-,0,-,?,?
N=c1c(C(=O)NC2CCCCC2)cc2c(=O)n3ccccc3nc2n1Cc1ccccc1,0,0,0,0,?,?
COc1ccc(-c2cc3ccccc3oc2=O)cc1NC(=O)c1ccc([N+](=O)[O-])o1,0,?,0,0,21µM,15µM
Fc1ccc(CN2CCC(N3CC(OCC4CC4)C34CCOCC4)CC2)c(F)c1 (stereo not drawn),-,-,0,-,-,-
CC(C)(C)C(Cn1ccnc1)NC(=O)c1cc(COc2ccc3c(c2)CCCC3)on1 (stereo not drawn),-,-,0,-,-,-
CC1CN(S(=O)(=O)c2ccc(C(=O)N(CCCN(C)C)c3nc4c(Cl)cccc4s3)cc2)CC(C)O1 (stereo not drawn),0,0,0,-54,0,0
COc1ccc(CNC(=O)C[C@H]2C[C@H](C(=O)N3CCOCC3)[C@@]3(C)c4[nH]c5cc(-c6ccco6)ccc5c4CCN3C2=O)cc1OC,0,0,?,0,?,?
SMILES,HT1080-NT tox,HT1080 IDH1KD tx,ALOX12 inh,IL1B secr inh,DT40 TDP1 CPT,TDP1 cell noCPT
O=C(Nc1ccccc1)N1Cc2[nH]cnc2C[C@H]1c1nc(-c2ccc3ccccc3c2)no1,-,-,0,-,-,-
FC(F)(F)c1cccc(Cc2noc(CN3CCC(c4ccncc4)CC3)n2)c1,0,0,0,0,5.8µM,7.31µM
CC(C)C(C)NC(=O)c1ccc(I)cc1 (stereo not drawn),-,-,0,-,-,-
Cc1ccc(NS(=O)(=O)c2cc(Br)cc3c2N(C(=O)C2CC2)CC3)cc1C,-,-,0,-,2.6µM,2.1µM
COc1ccc(NC(=O)C2(C)Cc3c(-c4ccc(NC(C)=O)cc4)ccnc3O2)cc1 (stereo not drawn),0,0,0,?,?,?
Cc1cc([N+](=O)[O-])ccc1NC(=S)NC(=O)C(c1ccccc1)c1ccccc1,?,?,0,0,?,16.4µM
c1ccc([C@@H]2C[C@H]2c2nc(C3CCOCC3)n[nH]2)cc1,-,-,0,-,-,-
CC(=O)Nc1cccc(C(=O)/C=C/c2cccs2)c1,0,0,0,-104.8,?,20.6µM
CCOc1cccc(C(=O)Nc2ccc3oc(-c4cccnc4)nc3c2)c1,0,0,0,?,?,?
COc1ccccc1CNc1nc2cc(-c3sccc3C)sc2c(=O)n1C,0,0,0,0,18µM,16µM
COc1ccc(CN2C(=O)[C@@H]3C[C@@H](CN3Cc3ccc4c(c3)OCO4)Oc3ccccc32)cc1,-,-,0,-,-,-
CCOC(=O)c1c(C)c(CCC(=O)NCCN2CCN(C)CC2)c(C)n1C,-,-,0,-,-,-
Cc1cc(C)c2nc(N(CCCN(C)C)C(=O)c3ccc(S(=O)(=O)N4CCCCCC4)cc3)sc2c1,16µM,16µM,?,-96,?,?
CCOc1ccccc1CN1[C@@H](c2ccc(OC)cc2)CC(C(=O)OC)(C(=O)OC)[C@H]1c1ccccc1,0,0,0,0,?,15µM
COc1ccc(/C=C/C(=O)Nc2ccc(-n3nncc3-c3ccccc3)cc2)cc1OC,0,0,0,0,20.6µM,8.2µM
O=C(COC(=O)c1cccc(NC(=O)c2cccs2)c1)c1ccccc1,-,-,0,-,-,-
O=C(NCC1COc2ccccc2O1)C1CCCN(S(=O)(=O)c2cccc3nsnc23)C1 (stereo not drawn),0,0,0,0,?,?
C/C(=N\NC(=O)C1CC1)c1ccccn1,-,-,0,-,-,-
CC(=O)Nc1ccc(Nc2nnc(-c3ccc(O)cc3)c3ccccc23)cc1,0,0,0,0,0,0
CCc1c(C)sc2nc(SCC(=O)Nc3cc(C)on3)n(CCOC)c(=O)c12,0,0,0,0,?,1.16µM
COc1cc(NC(=O)c2cccc([N+](=O)[O-])c2)ccc1NC(=O)c1cc2ccccc2o1,0,0,0,0,?,8.2µM
CCNC(=O)C1CCCN(Cc2ccc(OCc3ccccc3)cc2)CC1 (stereo not drawn),?,0,?,0,18µM,7.3µM
CCC(=O)N1CCc2cc(-c3csc(NC(=O)c4ccco4)n3)ccc21,?,0,0,0,?,13µM
Cc1nc2cc(Cl)ccc2cc1C(=O)NCC(F)(F)F,-,-,0,-,-,-
CNC(=O)N(c1ccccc1)c1ccccc1,0,0,0,0,0,0
